Out of some 5,500 compounds screened, about 2,000 (36%) were called active. Roughly 18% stayed inconclusive and do not appear here. The list shows a part of the results. A number with no mark means an inactive call. No stated cut-off is given here; in the data, active means normalized growth mostly below about 0.91 (no sharp cut-off); inconclusive means no clear call, values can overlap the other calls; inactive means mostly above about 0.92.
Assay: chemical genetic growth profiling, strain panel (AID 1159580);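 further: tested at 20 µM; growth read once vehicle control cultures reached saturation at 30 °C; 1 = growth at the plate median or of vehicle wells; lower values mean less growth of the strain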
Settings: S. cerevisiae deletion strains, growth OD
[1] = locus YAL040C, strain CLN3, active compounds read low
[2] = locus YCL061C, strain MRC1 (second series), active compounds read low
[3] = locus YDR363W, strain ESC2, active compounds read low
[4] = locus YER002W, strain NOP16, active compounds read low
[5] = locus YNL175C, strain NOP13, active compounds read low
[6] = locus YNL197C, strain WHI3, active compounds read low
[7] = locus YNL224C, strain SQS1, active compounds read low
[8] = locus YOR083W, strain WHI5 (second series), active compounds read low

| SMILES | normalized growth [1] | normalized growth [2] | normalized growth [3] | normalized growth [4] | normalized growth (locus YGR078C, strain PAC10, active compounds read low) | normalized growth (locus YNL128W, strain TEP1, active compounds read low) | normalized growth [5] | normalized growth [6] | normalized growth [7] | normalized growth [8] | normalized growth (locus YPL241C, strain CIN2, active compounds read low) | normalized growth (locus YMR263W, strain SAP30, active compounds read low) | normalized growth (locus YMR307W, strain GAS1, active compounds read low) | normalized growth (locus YNL153C, strain GIM3, active compounds read low) | normalized growth (locus YNL322C, strain KRE1, active compounds read low) |
| --- | --- | --- | --- | --- | --- | --- | --- | --- | --- | --- | --- | --- | --- | --- | --- |
| C[N+]1(C)CCN(c2ccccc2)CC1 | 0.873 (active) | 1 | 1.04 | 0.961 | 1 | 0.997 | 0.974 | 0.958 | 1 | 0.979 | 1 |  |  |  |  |
| C[N+]1(C)CCC(OC(=O)C(c2ccccc2)c2ccccc2)CC1 | 1.08 | 0.992 | 0.956 | 0.999 |  |  | 1.01 | 1.03 | 1.01 | 1.02 |  | 0.987 | 0.988 | 1.01 | 0.915 |

Source: PubChem BioAssay AID1159580 (chemical genetic matrix, 2015)
